Test results taken from PubChem BioAssay AID1159580 (chemical genetic matrix, 2015).
Among all 5,500 compounds or so, about 2,000 (36%) were called active. Roughly 18% stayed inconclusive and do not appear here. No stated cut-off is given here; in the data, active means normalized growth mostly below about 0.91 (no sharp cut-off); inconclusive means no clear call, values can overlap the other calls; inactive means mostly above about 0.92. The list shows a part of the results.

Experiment: chemical genetic growth profiling, strain panel (AID 1159580);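 further: tested at 20 µM; growth read once vehicle control cultures reached saturation at 30 °C; 1 = growth at the plate median or of vehicle wells; lower values mean less growth of the strain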
Conditions: growth OD

Measured: normalized growth

CCN(CC)CCOC(=O)C(c1ccccc1)c1ccccc1
inactive: S. cerevisiae deletion strains, locus YKL068W, hits give low values 0.986 | S. cerevisiae deletion strains, locus YKL085W, strain MDH1 (second series), hits give low values 0.994 | S. cerevisiae deletion strains, locus YKL085W, strain MDH1, hits give low values 0.994 | S. cerevisiae deletion strains, locus YKL160W, strain elf1, hits give low values 0.985 | S. cerevisiae deletion strains, locus YKL190W, strain CNB1, hits give low values 0.989 | S. cerevisiae deletion strains, locus YKR001C, strain vps1, hits give low values 1 | S. cerevisiae deletion strains, locus YKR026C, strain gcn3, hits give low values 0.963 | S. cerevisiae deletion strains, locus YKR091W, strain srl3, hits give low values 0.98 | S. cerevisiae deletion strains, locus YLL001W, strain dnm1, hits give low values 0.952 | S. cerevisiae deletion strains, locus YLL026W, hits give low values 0.971 | S. cerevisiae deletion strains, locus YLL041C, strain sdh2, hits give low values 0.974 | S. cerevisiae deletion strains, locus YLR027C, strain aat2, hits give low values 0.985 | S. cerevisiae deletion strains, locus YLR039C, strain RIC1, hits give low values 1 | S. cerevisiae deletion strains, locus YLR058C, strain SHM2, hits give low values 0.999 | S. cerevisiae deletion strains, locus YLR102C, strain apc9, hits give low values 0.988 | S. cerevisiae deletion strains, locus YLR113W, strain HOG1, hits give low values 0.965 | S. cerevisiae deletion strains, locus YLR221C, strain rsa3, hits give low values 1 | S. cerevisiae deletion strains, locus YLR258W, strain gsy2, hits give low values 0.963 | S. cerevisiae deletion strains, locus YLR262C, strain YPT6 (second series), hits give low values 0.966 | S. cerevisiae deletion strains, locus YLR262C, strain YPT6, hits give low values 1 | S. cerevisiae deletion strains, locus YLR268W, strain sec22, hits give low values 0.984 | S. cerevisiae deletion strains, locus YLR320W, strain mms22, hits give low values 1.01 | S. cerevisiae deletion strains, locus YLR330W, strain CHS5, hits give low values 0.991 | S. cerevisiae deletion strains, locus YLR342W, strain FKS1 (second series), hits give low values 0.988 | S. cerevisiae deletion strains, locus YLR342W, strain FKS1, hits give low values 0.968 | S. cerevisiae deletion strains, locus YLR357W, strain rsc2, hits give low values 0.982 | S. cerevisiae deletion strains, locus YLR370C, strain arc18, hits give low values 0.945 | S. cerevisiae deletion strains, locus YLR371W, strain rom2, hits give low values 1 | S. cerevisiae deletion strains, locus YLR384C, strain iki3, hits give low values 0.97 | S. cerevisiae deletion strains, locus YLR418C, strain cdc73, hits give low values 0.961 | S. cerevisiae deletion strains, locus YML016C, strain PPZ1, hits give low values 0.998 | S. cerevisiae deletion strains, locus YML032C, strain rad52, hits give low values 1 | S. cerevisiae deletion strains, locus YML120C, strain ndi1, hits give low values 0.961 | S. cerevisiae deletion strains, locus YML124C, strain tub3, hits give low values 0.992 | S. cerevisiae deletion strains, locus YMR058W, strain fet3, hits give low values 0.97 | S. cerevisiae deletion strains, locus YMR078C, strain ctf18, hits give low values 0.983 | S. cerevisiae deletion strains, locus YMR125W, strain sto1, hits give low values 0.949 | S. cerevisiae deletion strains, locus YMR129W, hits give low values 0.975 | S. cerevisiae deletion strains, locus YMR205C, strain PFK2, hits give low values 0.971 | S. cerevisiae deletion strains, locus YMR223W, strain ubp8, hits give low values 0.98 | S. cerevisiae deletion strains, locus YMR231W, strain pep5, hits give low values 0.977 | S. cerevisiae deletion strains, locus YMR263W, strain SAP30, hits give low values 0.991 | S. cerevisiae deletion strains, locus YMR307W, strain GAS1, hits give low values 1.02 | S. cerevisiae deletion strains, locus YNL067W, strain RPL9B, hits give low values 1.01 | S. cerevisiae deletion strains, locus YNL071W, strain lat1, hits give low values 0.973 | S. cerevisiae deletion strains, locus YNL128W, strain TEP1, hits give low values 0.968 | S. cerevisiae deletion strains, locus YNL183C, strain NPR1, hits give low values 0.94 | S. cerevisiae deletion strains, locus YNL209W, strain ssb2, hits give low values 0.969 | S. cerevisiae deletion strains, locus YNL233W, strain BNI4, hits give low values 1.03 | S. cerevisiae deletion strains, locus YNL248C, strain rpa49, hits give low values 0.976 | S. cerevisiae deletion strains, locus YNL250W, strain rad50, hits give low values 0.99 | S. cerevisiae deletion strains, locus YNL271C, strain bni1, hits give low values 0.984 | S. cerevisiae deletion strains, locus YNL298W, strain CLA4, hits give low values 0.982 | S. cerevisiae deletion strains, locus YNL307C, strain MCK1, hits give low values 0.998 | S. cerevisiae deletion strains, locus YNL322C, strain KRE1 (second series), hits give low values 0.96 | S. cerevisiae deletion strains, locus YNL322C, strain KRE1, hits give low values 0.987 | S. cerevisiae deletion strains, locus YNR049C, strain mso1, hits give low values 0.96 | S. cerevisiae deletion strains, locus YNR052C, strain pop2, hits give low values 0.98 | S. cerevisiae deletion strains, locus YOL006C, strain TOP1, hits give low values 1.04 | S. cerevisiae deletion strains, locus YOL012C, strain htz1 0.836 | S. cerevisiae deletion strains, locus YOL147C, strain pex11, hits give low values 0.994 | S. cerevisiae deletion strains, locus YOR001W, strain rrp6, hits give low values 0.979 | S. cerevisiae deletion strains, locus YOR061W, strain CKA2, hits give low values 0.999 | S. cerevisiae deletion strains, locus YOR069W, strain VPS5, hits give low values 0.989 | S. cerevisiae deletion strains, locus YOR070C, strain gyp1, hits give low values 0.974 | S. cerevisiae deletion strains, locus YOR080W, strain dia2, hits give low values 0.957 | S. cerevisiae deletion strains, locus YOR083W, strain WHI5, hits give low values 0.977 | S. cerevisiae deletion strains, locus YOR106W, strain vam3, hits give low values 0.967 | S. cerevisiae deletion strains, locus YOR136W, strain idh2, hits give low values 0.993 | S. cerevisiae deletion strains, locus YOR144C, strain elg1, hits give low values 1 | S. cerevisiae deletion strains, locus YOR184W, strain ser1, hits give low values 0.982 | S. cerevisiae deletion strains, locus YOR231W, strain MKK1, hits give low values 0.989 | S. cerevisiae deletion strains, locus YOR265W, strain rbl2, hits give low values 0.968 | S. cerevisiae deletion strains, locus YOR270C, strain vph1, hits give low values 0.941 | S. cerevisiae deletion strains, locus YOR290C, strain snf2, hits give low values 0.975 | S. cerevisiae deletion strains, locus YOR316C, strain cot1, hits give low values 0.986 | S. cerevisiae deletion strains, locus YPL051W, strain arl3, hits give low values 0.978 | S. cerevisiae deletion strains, locus YPL055C, strain LGE1, hits give low values 1.02 | S. cerevisiae deletion strains, locus YPL078C, strain atp4, hits give low values 0.965 | S. cerevisiae deletion strains, locus YPL106C, strain sse1, hits give low values 0.931 | S. cerevisiae deletion strains, locus YPL240C, strain hsp82, hits give low values 0.958 | S. cerevisiae deletion strains, locus YPL241C, strain CIN2, hits give low values 0.991 | S. cerevisiae deletion strains, locus YPL256C, strain CLN2, hits give low values 0.971 | S. cerevisiae deletion strains, locus YPR119W, strain clb2, hits give low values 1 | S. cerevisiae deletion strains, locus YPR141C, strain kar3, hits give low values 0.989 | S. cerevisiae deletion strains, locus YPR163C, strain tif3, hits give low values 0.996 | S. cerevisiae deletion strains, locus YPR167C, strain met16, hits give low values 0.987 | S. cerevisiae deletion strains, strain wtn01, hits give low values 0.969 | S. cerevisiae strains, strain wild type, hits give low values 0.992
